# Assay outcomes from PubChem BioAssay.
# Shown are actives, neighbours in structure and some others; about 11% of the full set was active somewhere.
# HP1b chromo inh – blocks HP1-beta chromodomain binding to methylated histone tails; P83916; AlphaScreen HP1-beta / biotin-H3K9me3 peptide binding; Potency, µM (top dose mostly 114 µM), inactives show at the top dose activity change, negative = inhibition, actives largely listed as inhibitors; 390,000 tested, 0.56% active; also: nearly all actives have a fitted effect of over 70% in size
# Target sequence (P83916 whole entry, looked up): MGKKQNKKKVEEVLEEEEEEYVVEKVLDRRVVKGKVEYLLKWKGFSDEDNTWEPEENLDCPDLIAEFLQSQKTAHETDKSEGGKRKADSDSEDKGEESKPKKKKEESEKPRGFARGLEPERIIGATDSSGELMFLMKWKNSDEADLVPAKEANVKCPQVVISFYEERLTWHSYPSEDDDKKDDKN
#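 Compound inhibition of the preformed complex between 50 nM HP1-beta and 50 nM biotinylated H3K9me3 peptide was read by AlphaScreen. Buffer was PBS pH 7.4 with 0.01% Tween-20. Incubations ran 30 min at room temperature, with 10 ug/mL donor/acceptor beads.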
# G9a inh – G9a (human) methyltransferase inhibition. Q96KQ7. G9a H3K9 monomethylation, AlphaScreen, 2 h. Potency, µM (doses to about 102 µM), for inactives: top-dose activity, negative = inhibition, actives largely listed as inhibitors. 350,000 tested, 8.8% active. AID 504332; also: % is scaled to controls: 0 for no effect and ±100 for the full control effect; nearly all actives have a fitted effect of over 75% in size
# Target sequence (Q96KQ7 913-1193 limits assumed): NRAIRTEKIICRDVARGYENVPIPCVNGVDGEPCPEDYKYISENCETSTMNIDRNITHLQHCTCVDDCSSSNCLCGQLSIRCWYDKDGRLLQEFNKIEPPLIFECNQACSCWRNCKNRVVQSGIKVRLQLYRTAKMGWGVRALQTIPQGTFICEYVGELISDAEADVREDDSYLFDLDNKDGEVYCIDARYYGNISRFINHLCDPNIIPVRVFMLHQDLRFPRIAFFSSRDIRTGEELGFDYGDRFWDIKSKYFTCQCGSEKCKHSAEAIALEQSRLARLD
#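 Step 1: enzyme (final 20 nM) with compound, 15 min RT. Step 2: substrate peptide 500 nM and SAM 20 uM, 2 h RT. Step 3: anti-H3K9me1 antibody and AlphaScreen beads, 10 min, then plate read.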
# BAZ2B block – blocks human BAZ2B; Q9UIF8; Potency, µM (series often up to 114 µM), without a hit: at the top dose activity change, negative = inhibition, usual class: inhibitors; AID 504333; 360,000 tested, 4.4% active; AlphaScreen BAZ2B-H3K14Ac peptide displacement; also: % is scaled to controls: 0 for no effect and ±100 for the full control effect; nearly all actives have a fitted effect of over 60% in size
#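 Compounds, titrated to a top concentration of 110 uM, were incubated 30 min at room temperature with preformed BAZ2B/acetyl-K14 H3 peptide complex (50 nM each). Proximity signal was measured by AlphaScreen after 20 min with beads.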
# L3MBTL1 inh – inhibitors of human L3MBTL1; AlphaScreen L3MBTL1–H3K9me1 peptide binding; Potency, µM (top dose mostly 57.1 µM), for the others: at the highest dose activity, negative = inhibition, most hits filed as inhibitors; 230,000 tested, 0.66% active; also: % is scaled to controls: 0 for no effect and ±100 for the full control effect; nearly all actives have a fitted effect of over 60% in size
#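 L3MBTL1 (50 nM) pre-complexed 30 min with biotinylated H3(1-15)K9me1 peptide (75 nM), then compounds added for 30 min at room temperature; AlphaScreen streptavidin donor/nickel chelate acceptor beads (10 ug/mL final) read after 30 min dark incubation.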
# JMJD2A Tudor – inhibitors of human JMJD2A Tudor domain | O75164 | AlphaScreen JMJD2A-Tudor / H3K4me3 peptide binding | Potency, µM (series often up to 114 µM), without a hit: top-dose activity change, negative = inhibition, hits mostly inhibitors | 390,000 tested, 4.4% active; also: % is scaled to controls: 0 for no effect and ±100 for the full control effect; nearly all actives have a fitted effect of over 50% in size
# * marks the source's active call; other numbers are inactive results; ? = inconclusive; nt = no result shown; [ ] = remark or other dose. Calls follow the shape of the dose curve; as a rule, active = well fitted inhibition curve with a large enough effect; inconclusive = small, poorly fitted or top-dose-only effect; inactive = no such curve, though single readings can be large or run the other way. Potency is read from the fitted curve at half-maximal effect.
SMILES,HP1b chromo inh,G9a inh,BAZ2B block,L3MBTL1 inh,JMJD2A Tudor
COc1ccccc1C1=Nn2c(nnc2-c2ccccc2O)SC1,nt,nt,nt,nt,-12.4%
COc1ccc(CNc2nc(-c3ccc4c(c3)OCO4)nc3ccccc23)c(OC)c1,nt,-4.1%[0.501 µM],nt,nt,nt
CCc1ccc(NC(=O)c2sc3nc(C)cc(C)c3c2NC(=O)c2ccccc2)cc1,11.7%,6.6%[59 µM],-14.9%,nt,-10.1%
O=c1c(N2CCN(c3cccc(Cl)c3)CC2)csc2ccc(Cl)cc12,45.2%[57 µM],-45.9%[59 µM],-0.7%,nt,?
Cn1c(=O)c2cc(S(=O)(=O)NC(C(=O)NC3CCCCC3)c3ccccc3)ccc2n(C)c1=O (stereo not given),45.0%,18.8%,10.8%,nt,-10.6%
N#Cc1nc(COc2ccccc2)oc1N1CCC(Cc2ccccc2)CC1,?,12.6µM*,?,-23.4%,-31.8%
Cc1cc(N)ccc1S(C)(=O)=O,47.0%,1.7%[59 µM],-19.9%,4.47µM*,15.5%
O=C(COc1ccc(Br)cc1)NCCCn1ccnc1,43.3%,12.9%,56.2µM*,nt,2.3%
Cn1c(NN)nc2c1c(=O)n(Cc1ccccc1)c(=O)n2C,-3.4%,28.2µM*,?,nt,-35.8%
c1ccc2c(OCCCCN3CCOCC3)cccc2c1,?,nt,50.1µM*,-5.4%,3.55µM*
CC(=O)Nc1c2c3c(cccc3n(C)c1=O)C(=O)c1ccccc1-2,23.7%,46.1%[59 µM],-9.3%,-5.6%,-17.2%
N[C@@H](Cc1cc(I)c(Oc2ccc(O)cc2)c(I)c1)C(=O)O,nt,24.9%[59 µM],nt,nt,nt
O=C(N/N=C/c1ccc(O)c(O)c1)c1ccc(CSc2cccc3cccnc23)cc1,?,35.5µM*,?,nt,?
Cc1nc(-c2ccc(Cl)cc2)sc1CCNC(=O)c1ccc(C(F)(F)F)cc1,9.5%[57 µM],9.8%[59 µM],-2.2%,nt,-6.1%
COc1ccc(C(=O)OCC(=O)c2ccc(C3CCCCC3)cc2)cc1,51.1%,9.5%[59 µM],18.8%,8.9%,27.4%
O=C(Oc1ccc(Cl)c2cccnc12)c1cccnc1,45.0%,0.6%,56.2µM*,?,-26.3%
CCN1CCN(c2cc(C)c3cc(NC(=S)N4CCC5(CC4)OCCO5)ccc3n2)CC1,16.9%,?,-0.9%,nt,-26.8%
COc1ccc(C(CNC(=O)c2cc(SC)ccc2Cl)N(C)C)cc1 (stereo not given),48.7%,-8.9%,0.5%,1.0%,2.2%[11.4 µM]
CCN(CC)CCN(C(=O)c1ccc2ccccc2c1)c1nc2cc3c(cc2s1)OCO3,15.0%,39.8µM*,?,nt,?
CCCOC(=O)c1ccccc1O,nt,3.2%[12.7 µM],nt,nt,nt
S=C(Nc1ccc(N2CCOCC2)cc1)Nc1ccc2nc(-c3ccco3)c(-c3ccco3)nc2c1,-53.4%,31.6µM*,?,nt,?
CC(CN1C(C)CCCC1C)OC(=O)c1cccc(Br)c1 (stereo not given),23.2%,-0.8%,-14.7%,nt,-20.4%
c1ccc(Nc2nc(N3CCOCC3)nc(N3CCOCC3)n2)cc1,10.5%,?,10.9%,2.8%,-13.4%
Cc1cccc(-n2c(O)c(C=Nc3ccccc3O)c3ccccc3c2=O)n1,-11.6%,22.7%,-25.3%,-12.4%,-18.7%
CN(C)CCOCCOc1ccccc1-c1ccccc1,?,-33.8%[0.501 µM],20µM*,-4.5%,2.82µM*
SMILES,HP1b chromo inh,G9a inh,BAZ2B block,L3MBTL1 inh,JMJD2A Tudor
CC/C(C)=N\N=C\c1c(O)n(CC)c2cc(C3=NNC(=O)CC3)ccc12,16.5%,8.91µM*,-24.5%,1.9%,-34.4%
COc1ccc2[nH]cc(CCNc3ncnc4ccc(-c5cccc(C#N)c5)cc34)c2c1,nt,-0.3%[0.501 µM],nt,nt,nt
Cc1cc(C)n(C(=O)CSc2nc3ccccc3o2)n1,31.2%,79.4µM*,16.7%,-0.6%,-9.0%
COc1ccc2c(c1)C(=NN)c1cc(OC)ccc1-2,-20.5%,?,39.8µM*,-14.7%,56.2µM*
CC1=C(C(=O)Nc2ccccc2C)C(c2ccc[nH]2)n2ncnc2N1 (stereo not given),-2.4%[57 µM],-3.8%[59 µM],50.1µM*,nt,56.2µM*
Cc1[nH]n(-c2ccccc2)c(=O)c1N=Nc1ccc(Cl)cc1,-14.2%,9.3%[0.501 µM],?,-21.2%[2.29 µM],?
C(/C=C/c1ccccc1)=N/N1CCN(c2ccccc2)CC1,-4.6%,?,-7.2%,-0.9%,-24.5%
